Our source for the Potency and outcome values is PubChem BioAssay (Tox21).

Records with an inconclusive call do not appear. Some compounds were tested as several samples or in several runs, with calls that do not always agree. The source made the active and inactive calls. Unless noted, calls follow the shape of the dose curve; as a rule, active = well fitted curve in the direction sought with a large enough effect in the repeat runs; inconclusive = weak or mixed curves; inactive = no such curve, though single readings can be large; an effect the other way counts as inactive or inconclusive.

A short description of assay [1]: qHTS assay to identify small molecule antagonists of the thyroid receptor (TR) signaling pathway - cell viability counter screen (AID 743064). Also: nearly all actives have a fitted effect of over 50% in size. The procedure, abridged: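 GH3.TRE-Luc cells, 4 h pre-plating; cpd + T3 1 nM final; 37 °C 23.5 h; CellTiter-Fluor 30 min; fluorescence read.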
Assay [2] can be described thus: qHTS assay to identify small molecule antagonists of the thyroid receptor (TR) signaling pathway (AID 743065). Also: series mostly up to about 70 µM; nearly all actives have a fitted effect of over 55% in size. The method, boiled down:
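GH3.TRE-Luc rat pituitary cells carrying two TR response elements driving luciferase were plated for 4 h, given compound plus 1 nM T3 (final), and incubated 23.5 h at 37 C. ONE-Glo luminescence measured reporter inhibition; CellTiter-Fluor fluorescence tracked cytotoxicity.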
Background: In qHTS, concentration-response curves come from the screen itself.

For assay [3], the system named is thyroid hormone receptor (rat, GH3 cells). Description: qHTS assay to identify small molecule agonists of the thyroid receptor (TR) signaling pathway (AID 743066; calls by dose curve).
A short description of assay [4]: qHTS assay to identify small molecule antagonists of the estrogen receptor alpha (ER-alpha) signaling pathway - cell viability counter screen (AID 743074; calls by dose curve;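 also: HEK293 cells carrying ER-alpha-UAS-bla reporter stimulated with 17beta-estradiol; nearly all actives have a fitted effect of over 45% in size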).
The nature of assay [5]: qHTS assay to identify small molecule antagonists of the estrogen receptor alpha (ER-alpha) signaling pathway using the BG1 cell line - cell viability counter screen (AID 743081).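 Also: compound given together with 17beta-estradiol as the ER stimulus; series mostly up to about 70 µM; nearly all actives have a fitted effect of over 45% in size.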
The next assay concerns the target Aromatase (Homo sapiens) (UniProt P11511). The experiment in a line: qHTS assay to identify aromatase inhibitors (AID 743083). Also: series mostly up to about 70 µM; nearly all actives have a fitted effect of over 55% in size.
Assay [6] in a line: qHTS assay to identify aromatase inhibitors - cell viability counter screen (AID 743084).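 Also: cells stimulated with testosterone during compound exposure; nearly all actives have a fitted effect of over 55% in size.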
The target of assay [7] is Aryl hydrocarbon receptor (Homo sapiens) (UniProt P35869). Description: qHTS assay to identify small molecule that activate the aryl hydrocarbon receptor (AhR) signaling pathway (AID 743085).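 Also: HG2L7.5c1 human HepG2 liver cells with stably integrated DRE-driven firefly reporter; series mostly up to about 70 µM; nearly all actives have a fitted effect of over 15% in size.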 The procedure, abridged: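 Luminescence read-out: ONE-Glo reagent, 30 min at room temperature, in HG2L7.5c1 HepG2 reporter cells treated 24 h at 37C. Viability was measured beforehand by CellTiter-Fluor fluorescence after 30 min at 37C.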
Aryl hydrocarbon receptor (Homo sapiens), sequence (P35869 whole entry, looked up): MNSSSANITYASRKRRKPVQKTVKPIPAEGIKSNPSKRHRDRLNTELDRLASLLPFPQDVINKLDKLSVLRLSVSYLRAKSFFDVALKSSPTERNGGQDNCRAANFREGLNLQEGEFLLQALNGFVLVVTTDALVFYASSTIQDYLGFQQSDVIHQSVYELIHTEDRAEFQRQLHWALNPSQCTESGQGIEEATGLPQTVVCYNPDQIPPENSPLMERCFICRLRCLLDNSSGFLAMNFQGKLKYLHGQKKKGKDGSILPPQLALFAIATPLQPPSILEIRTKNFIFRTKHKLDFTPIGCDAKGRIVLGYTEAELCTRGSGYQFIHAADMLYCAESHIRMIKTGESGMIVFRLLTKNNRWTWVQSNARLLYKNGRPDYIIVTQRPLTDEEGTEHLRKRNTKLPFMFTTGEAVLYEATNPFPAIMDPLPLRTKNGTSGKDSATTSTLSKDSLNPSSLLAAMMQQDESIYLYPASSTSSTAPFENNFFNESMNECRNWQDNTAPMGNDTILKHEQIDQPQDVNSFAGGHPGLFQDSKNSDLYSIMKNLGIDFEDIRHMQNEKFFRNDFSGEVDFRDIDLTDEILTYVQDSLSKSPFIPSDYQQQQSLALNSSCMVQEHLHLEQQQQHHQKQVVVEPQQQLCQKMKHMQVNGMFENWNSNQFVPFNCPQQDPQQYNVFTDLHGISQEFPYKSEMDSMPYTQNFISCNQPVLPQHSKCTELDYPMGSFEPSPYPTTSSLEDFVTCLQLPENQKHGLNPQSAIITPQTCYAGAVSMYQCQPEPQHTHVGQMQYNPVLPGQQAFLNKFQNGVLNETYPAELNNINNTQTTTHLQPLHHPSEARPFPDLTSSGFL

A short description of assay [8]: qHTS assay to identify small molecule that activate the aryl hydrocarbon receptor (AhR) signaling pathway - cell viability counter screen (AID 743086).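 Also: HepG2 liver cells carrying the AhR DRE luciferase reporter; series mostly up to about 70 µM; nearly all actives have a fitted effect of over 45% in size.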 The method, boiled down: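 HepG2-AhR-luc (HG2L7.5c1) cells, 4000/well, were preincubated 5 h at 37C, exposed to compound in qHTS format for 24 hr at 37C, then given CellTiter-Fluor for 30 min; viability was read as fluorescence in the reporter wells.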

Assay [9] has as its target Peroxisome proliferator-activated receptor gamma (Homo sapiens) (UniProt P37231). The experiment in a line: qHTS assay to identify small molecule agonists of the peroxisome proliferator-activated receptor gamma (PPARg) signaling pathway (AID 743094; active = well fitted activation curve with a large enough effect in the signal ratio in the repeat runs, not every such curve was filed as active; the % refers to the signal ratio). The procedure, abridged:
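Following 5 h plating at 37C, PPARg-bla HEK293H cells receive compound or DMSO for 17 h; fluorescence intensity is recorded after LiveBLAzer B/G loading for 1 h at room temperature.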

Assay [10] shares this target. The experiment in a line: qHTS assay to identify small molecule antagonists of the peroxisome proliferator-activated receptor gamma (PPARg) signaling pathway (AID 743191; calls by dose curve; also: series mostly up to about 63 µM; nearly all actives have a fitted effect of over 30% in size). The method, boiled down: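 GeneBLAzer PPARg UAS-bla HEK293H cells carrying a UAS-driven beta-lactamase reporter were plated at 3000 cells/well, preincubated 5 h at 37C, then given compound for 17 h at 37C; LiveBLAzer B/G FRET substrate was read after 1 h at room temperature.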

Assay [11] can be described thus: qHTS assay to identify small molecule antagonists of the peroxisome proliferator-activated receptor gamma (PPARg) signaling pathway - cell viability counter screen (AID 743194). Also: nearly all actives have a fitted effect of over 55% in size. The method, boiled down:
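PPARg-UAS-bla HEK293H cells were plated, rested 5 h at 37 C, then treated with compounds plus rosiglitazone (50 nM final) for 17 h at 37 C; viability was then read by CellTiter-Glo luminescence after 30 min at room temperature.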

Assay [12] is described as follows: qHTS assay for small molecule agonists of the antioxidant response element (ARE) signaling pathway (AID 743202; active = well fitted activation curve with a large enough effect in the signal ratio in the repeat runs, not every such curve was filed as active; the % refers to the signal ratio). The method, boiled down: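 Compounds delivered in DMSO to ARE-bla HepG2 cells (2,000 cells/well, pre-incubated 5 h) and left 16 h at 37 C. LiveBLAzer B/G FRET substrate then added for 2 h at RT before fluorescence reading.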
Assay [13] is described as follows: qHTS assay for small molecule agonists of the antioxidant response element (ARE) signaling pathway - cell viability counter screen (AID 743203; calls by dose curve; also: nearly all actives have a fitted effect of over 55% in size). The method, boiled down:
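Compounds in DMSO were pinned onto ARE-bla HepG2 cells plated 5 hrs earlier at 2,000 cells/well. Sixteen hours later at 37C/5% CO2, CellTiter-Glo was added and luminescence measured after 30 min at room temperature.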

The nature of assay [14]: qHTS assay for small molecule activators of the heat shock response signaling pathway - cell viability counter screen (AID 743209). Also: nearly all actives have a fitted effect of over 50% in size. The procedure, abridged: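 Counter screen for cytotoxicity in HeLa HSE-bla reporter cells. Treatment was 5 h at 37 C; viability was detected by luminescent ATP assay (CellTiter-Glo) in the same wells as the beta-lactamase read.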
A short description of assay [15]: qHTS assay for small molecule activators of the heat shock response signaling pathway (AID 743210; active = well fitted activation curve with a large enough effect in the signal ratio in the repeat runs, with a control signal flat, not every such curve was filed as active; the % refers to the signal ratio;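 also: HeLa cells with beta-lactamase reporter driven by heat shock elements; series mostly up to about 63 µM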). The method, boiled down:
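Reporter gene assay: HeLa cells stably bearing an HSE-bla construct, compound treatment 5 h at 37 C, LiveBLAzer substrate 2.5 h at RT, fluorescence intensity.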

Assay [16] concerns the target Estrogen receptor (Homo sapiens) (UniProt P03372). Description: qHTS assay to identify small molecule agonists of the estrogen receptor alpha (ER-alpha) signaling pathway (AID 743075; calls by dose curve;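 also: HEK293 GripTite cells with ER-alpha and UAS-driven beta-lactamase reporter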).
Assay [17] shares this target. Description: qHTS assay to identify small molecule agonists of the estrogen receptor alpha (ER-alpha) signaling pathway using the BG1 cell line (AID 743079). Also: nearly all actives have a fitted effect of over 20% in size. Also: potency is read from the fitted curve at half-maximal effect.
For assay [18] the target is unchanged. Description: qHTS assay to identify small molecule antagonists of the estrogen receptor alpha (ER-alpha) signaling pathway (AID 743069; active = well fitted curve in the direction sought with a large enough effect in the signal ratio in the repeat runs, not every such curve was filed as active; the % refers to the signal ratio). The procedure, abridged: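 Estradiol-stimulated ER-alpha-UAS-bla HEK293 cells, 18 hr compound exposure at 37C. LiveBLAzer B/G substrate, 2 hr RT, fluorescence read.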
Assay [19] can be described thus: qHTS assay to identify small molecule antagonists of the estrogen receptor alpha (ER-alpha) signaling pathway using the BG1 cell line (AID 743080; calls by dose curve;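 also: BG1 cells stimulated with 17beta-estradiol alongside compound; series mostly up to about 70 µM; nearly all actives have a fitted effect of over 25% in size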). The procedure, abridged: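 After 5 days in phenol-red-free 10% charcoal-stripped FBS medium, BG1-Luc-4E2 cells were seeded, left 24 h at 37 C, co-treated with compounds and 17beta-estradiol for 21.5 h, then assayed for viability and luciferase.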

Estrogen receptor (Homo sapiens), sequence (P03372 whole entry, looked up): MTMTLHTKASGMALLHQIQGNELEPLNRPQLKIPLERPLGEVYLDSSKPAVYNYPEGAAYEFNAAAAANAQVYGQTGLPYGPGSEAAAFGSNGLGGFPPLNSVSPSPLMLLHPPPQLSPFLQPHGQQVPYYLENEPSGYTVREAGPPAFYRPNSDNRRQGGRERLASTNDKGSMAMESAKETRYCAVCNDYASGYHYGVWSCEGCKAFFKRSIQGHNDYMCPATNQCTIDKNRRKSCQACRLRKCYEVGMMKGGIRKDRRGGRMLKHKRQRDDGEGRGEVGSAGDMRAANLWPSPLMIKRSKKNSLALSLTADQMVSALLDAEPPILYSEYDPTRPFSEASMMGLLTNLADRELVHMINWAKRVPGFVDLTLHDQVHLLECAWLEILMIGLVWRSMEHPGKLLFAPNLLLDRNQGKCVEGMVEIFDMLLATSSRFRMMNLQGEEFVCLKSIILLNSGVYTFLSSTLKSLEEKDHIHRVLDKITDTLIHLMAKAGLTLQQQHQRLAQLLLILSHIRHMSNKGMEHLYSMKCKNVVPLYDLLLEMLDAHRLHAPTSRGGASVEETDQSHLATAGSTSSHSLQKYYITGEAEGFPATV
Aromatase (Homo sapiens), sequence (P11511 whole entry, looked up): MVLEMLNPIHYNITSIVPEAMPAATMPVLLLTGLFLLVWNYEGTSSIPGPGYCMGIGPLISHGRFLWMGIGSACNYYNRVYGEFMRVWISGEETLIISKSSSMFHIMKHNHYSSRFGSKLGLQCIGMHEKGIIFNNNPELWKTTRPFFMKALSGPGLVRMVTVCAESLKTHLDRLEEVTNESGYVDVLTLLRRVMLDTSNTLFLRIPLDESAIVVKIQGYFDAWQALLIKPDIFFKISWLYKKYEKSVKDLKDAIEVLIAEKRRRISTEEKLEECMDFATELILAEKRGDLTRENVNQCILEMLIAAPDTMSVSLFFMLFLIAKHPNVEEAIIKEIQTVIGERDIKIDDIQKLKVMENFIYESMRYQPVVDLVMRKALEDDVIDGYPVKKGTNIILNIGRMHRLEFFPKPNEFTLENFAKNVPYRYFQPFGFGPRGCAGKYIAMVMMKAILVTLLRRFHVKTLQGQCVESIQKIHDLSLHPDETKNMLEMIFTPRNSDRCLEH
Peroxisome proliferator-activated receptor gamma (Homo sapiens), sequence (P37231 whole entry, looked up): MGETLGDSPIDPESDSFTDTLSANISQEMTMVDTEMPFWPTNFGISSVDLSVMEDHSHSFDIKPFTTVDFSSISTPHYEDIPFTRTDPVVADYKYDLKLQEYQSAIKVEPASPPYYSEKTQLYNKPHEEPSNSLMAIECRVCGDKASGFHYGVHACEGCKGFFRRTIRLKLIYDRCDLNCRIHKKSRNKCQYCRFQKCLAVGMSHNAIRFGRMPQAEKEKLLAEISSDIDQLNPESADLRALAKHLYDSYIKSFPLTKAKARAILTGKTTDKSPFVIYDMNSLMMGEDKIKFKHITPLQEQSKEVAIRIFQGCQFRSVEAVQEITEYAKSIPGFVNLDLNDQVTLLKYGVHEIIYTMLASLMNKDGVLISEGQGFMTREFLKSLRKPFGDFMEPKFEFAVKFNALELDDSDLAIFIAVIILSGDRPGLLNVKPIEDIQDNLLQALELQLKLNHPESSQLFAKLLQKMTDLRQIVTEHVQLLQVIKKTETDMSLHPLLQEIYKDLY

`CN1CCOC(c2ccccc2)c2ccccc2C1` (centres undefined): the Potency entry in [1], in assay [2], in assay [5], in [6], in assay [7] and in assay [8] was “inactive” throughout. Also, the Potency entry in assay [9], in assay [12] and in assay [14] was “inactive” in each case. The result (in assay [3]; in assay [4]; with Aromatase (Homo sapiens); in assay [10]; in assay [11]; in assay [13]) was inactive. Also, in assay [15], the compound was classed as inactive.
As for `CC1CCc2c(N3CCC(O)CC3)c(F)cc3c(=O)c(C(=O)O)cn1c23` (centres undefined), the Potency result in [1], in assay [2], in [16], in assay [17], in [5] and in [6] was “inactive” throughout. The Potency result in [7], in assay [8], in assay [9] and in [14] was “inactive” in each case. Besides, the compound was called inactive (in assay [3]; in assay [4]; with Aromatase (Homo sapiens); in assay [11]; in assay [13]; in assay [15]).
On to `C=CCCCC`, for which the Potency result in [1], in [2], in assay [16], in assay [5], in [6] and in assay [7] was “inactive” in each case. In addition, the Potency result in assay [8], in assay [9] and in assay [14] was “inactive” each time. In addition, the compound was called inactive (in assay [3]; in assay [18]; in assay [4]; with Aromatase (Homo sapiens); in assay [11]; in [13]). Besides, in assay [15], the result was inactive.
`CNCCS(=O)(=O)O`: the Potency result in assay [1], in assay [2], in assay [5], in [6], in assay [7] and in assay [8] was “inactive” each time. Besides, the Potency entry in assay [9], in [12] and in assay [14] was “inactive” throughout. The outcome (in [3]; in assay [4]; with Aromatase (Homo sapiens); in [11]; in assay [13]; in assay [15]) was inactive.
In the case of `CCCCCCC1(C)CCC(=O)O1` (centres undefined), the Potency result in assay [1], in assay [2], in assay [16], in [17], in assay [5] and in [6] was “inactive” in each case. For the same compound, the Potency entry in [7], in assay [8], in assay [9], in assay [12] and in [14] was “inactive” each time. Besides, the compound was classed as inactive (in [3]; in assay [18]; in [19]; in the assay with Aromatase (Homo sapiens); in [10]; in assay [11]). Further, the compound was classed as inactive in assay [13] and in [15].
With `Cc1c(C(=O)c2c[nH]n(C)c2=O)ccc(S(C)(=O)=O)c1C1=NOCC1`, the Potency result in [1], in assay [2], in assay [16], in assay [17], in assay [5] and in [6] was “inactive” in each case. In addition, the Potency result in [7], in [8], in [9], in assay [12] and in assay [14] was “inactive” each time. Further, the result (in [3]; in assay [4]; in assay [19]; with Aromatase (Homo sapiens); in assay [11]; in assay [13]) was inactive.
`Cc1cc(-c2ccccc2)nnc1NCCN1CCOCC1`: the Potency entry in assay [1], in assay [2], in [16], in [5], in assay [6] and in [8] was “inactive” each time. In addition, the Potency result in assay [9], in assay [12] and in [14] was “inactive” each time. For the same compound, the compound was classed as inactive (in assay [3]; in assay [18]; in assay [4]; in assay [19]; with Aromatase (Homo sapiens); in assay [10]). In addition, the outcome in assay [11], in [13] and in [15] was inactive.
Regarding `O=C(O)CSCC(=O)NC1CCSC1=O` (centres undefined), the Potency entry in assay [1], in assay [2], in assay [5], in assay [6], in assay [7] and in assay [8] was “inactive” throughout. The Potency entry in [9], in [12] and in [14] was “inactive” each time. The outcome (in assay [3]; in assay [4]; in the assay with Aromatase (Homo sapiens); in assay [10]; in assay [11]; in assay [13]) was inactive. For the same compound, the compound was classed as inactive in [15].
As to `CC(=O)O[Si](C)(OC(C)=O)OC(C)=O`, the Potency result in assay [1], in assay [2], in [5], in assay [6], in assay [7] and in assay [8] was “inactive” throughout. Also, the Potency result in [9], in assay [12] and in assay [14] was “inactive” in each case. Further, the compound was called inactive (in assay [3]; in assay [4]; with Aromatase (Homo sapiens); in assay [11]; in assay [13]).
In the case of `Cc1cccc(Cl)c1`, the Potency result in assay [1], in assay [2], in assay [5], in assay [6], in [7] and in assay [8] was “inactive” throughout. The Potency entry in assay [9], in [12] and in [14] was “inactive” in each case. Moreover, the outcome (in assay [3]; in assay [4]; with Aromatase (Homo sapiens); in [11]; in assay [13]; in assay [15]) was inactive.
Regarding `CC(=O)CC(=O)OC(C)(C)C`, the Potency entry in assay [1], in assay [2], in [16], in assay [5], in assay [6] and in [7] was “inactive” in each case. Moreover, the Potency entry in assay [8], in assay [9] and in [14] was “inactive” throughout. Further, the result (in assay [3]; in [18]; in assay [4]; in the assay with Aromatase (Homo sapiens); in assay [11]; in assay [13]) was inactive. The outcome in assay [15] was inactive.
Take `N#Cc1ccccc1O`: the Potency result in assay [1], in [2], in assay [16], in assay [17], in assay [5] and in [6] was “inactive” each time. Besides, the Potency entry in assay [8], in assay [9], in assay [12] and in assay [14] was “inactive” in each case. The compound was called inactive (in assay [3]; in assay [4]; in the assay with Aromatase (Homo sapiens); in assay [11]; in assay [13]; in assay [15]).
On to `C[C@]12CCC(=O)C=C1CC[C@H]1[C@@H]3CC[C@](O)(C(=O)CO)[C@@]3(C)C[C@H](O)[C@@]12F`, for which the Potency result in [1], in assay [2], in [16], in assay [5], in assay [6] and in assay [7] was “inactive” each time. Besides, the Potency entry in [8], in [9], in assay [12] and in assay [14] was “inactive” each time. Further, the compound was classed as inactive (in assay [3]; in [4]; with Aromatase (Homo sapiens); in assay [11]; in [13]; in assay [15]). The Potency in assay [17] was 4.73 µM (active) and inactive.
Regarding `CC(=O)Nc1ccc(OC(=O)c2ccccc2OC(C)=O)cc1`, the Potency result in [1], in [2], in assay [16], in assay [17], in assay [5] and in assay [6] was “inactive” throughout. The Potency entry in assay [7], in [8], in assay [9] and in assay [14] was “inactive” throughout. Also, the compound was called inactive (in assay [3]; in assay [4]; in assay [19]; with Aromatase (Homo sapiens); in assay [10]; in assay [11]). Moreover, the compound was called inactive in [13] and in [15].
